Data published in PubChem BioAssay (EPA / NIEHS).
Activity calls are given as the source filed them. Rule for the calls: active = hit-call score of the fitted dose curve at least 0.9, where 1 is the maximum; inactive = score below 0.9.

What was measured:
[1] = APR_HepG2_CellLoss_72hr: Apredica 72-hour HepG2 Assay for Cell Loss (AID 2282915); conditions: high-content imaging
Summary of the method: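 HepG2 cells were exposed for 72 hr to compounds at 0.39–200 uM (ten concentrations, duplicate) in 0.5% v/v final DMSO. Nuclei were stained with Hoechst 33342 after 3.7% formaldehyde fixation, imaged at 20x, and counted; fits bidirectional versus DMSO.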

[2] = APR_HepG2_P-H2AX_72hr: Apredica 72-hour HepG2 Assay for H2AX Phosphorylation (AID 2282916); conditions: imaging, actives raise or lower the signal;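 note: phospho-histone H2A.x immunostain intensity per cell marking DNA damage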
Summary of the method: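 Phospho-histone H2A.x immunofluorescence, multiplexed with Hoechst and c-Jun, quantified by high-content imaging. Compounds applied to HepG2 for 72 h across ten concentrations (0.39–200 uM, 0.5% DMSO), in duplicate; DMSO baseline.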

[3] = APR_HepG2_MitoMembPot_72hr: Apredica 72-hour HepG2 Assay for Mitochondrial Membrane Potential (AID 2282917); conditions: imaging, actives raise or lower the signal
Summary of the method: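 HepG2 cells exposed 72 h to compounds at 0.39–200 uM (0.5% v/v DMSO, duplicates); MitoTracker Red CMXRos 250 nM loaded 30 min before 3.7% formaldehyde fixation, imaged by HCS fluorescence. Bidirectional fit versus DMSO.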

[4] = APR_HepG2_MitoticArrest_72hr: Apredica 72-hour HepG2 Assay for Mitotic Arrest (AID 2282918); conditions: high-content imaging, actives raise or lower the signal
Summary of the method: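 HepG2, 72 hr exposure, 0.39–200 uM in duplicate, 0.5% v/v DMSO final. Formaldehyde-fixed, Triton-permeabilized, anti-phospho-histone H3/FITC plus Hoechst. ArrayScan imaging at 20x; curves fit bidirectionally against DMSO baseline.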

[5] = APR_HepG2_MicrotubuleCSK_72hr: Apredica 72-hour HepG2 Assay for Microtubule CSK Stabilty (AID 2282919); conditions: HepG2 microtubule cytoskeleton, high-content imaging, actives raise or lower the signal
Summary of the method: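 Ten-point dosing (0.39–200 uM, 0.5% DMSO) of HepG2 for 72 hr, with taxol as the cytoskeletal positive control. The cells were formaldehyde-fixed and then stained with alpha-tubulin/Cy5 and Hoechst. Imaging at 20x used a −2 um Z offset for tubulin.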

[6] = APR_HepG2_P-H2AX_24hr: Apredica 24-hour HepG2 Assay for H2AX Phosphorylation (AID 2282920); conditions: high-content imaging, actives raise or lower the signal
Summary of the method: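 HCS fluorescence imaging of phospho-H2A.x immunostain (with Hoechst 33342 nuclear counterstain) in HepG2 after 24 hr compound exposure; 10 concentrations, 0.39–200 uM, duplicate wells, 0.5% v/v DMSO. Gain or loss of signal fitted relative to DMSO baseline.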

[7] = APR_HepG2_StressKinase_72hr: Apredica 72-hour HepG2 Assay for Stress Kinase (AID 2282921); conditions: HepG2 stress kinase (phospho-c-Jun) imaging, actives raise or lower the signal
Summary of the method: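 Stress kinase signal is phospho-c-Jun immunofluorescence (1:500 primary, Cy3 secondary) in fixed, permeabilized human HepG2 cells imaged at 20x. Exposure lasted 72 hr over ten concentrations from 0.39 to 200 uM, 0.5% DMSO, in duplicate. Bidirectional fit versus DMSO.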

[8] = APR_HepG2_StressKinase_24hr: Apredica 24-hour HepG2 Assay for Stress Kinase (AID 2282922); conditions: HepG2 stress kinase (phospho-c-Jun) imaging, actives raise or lower the signal
Summary of the method: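 After 24 hr compound treatment (up to 200 uM, final DMSO 0.5% v/v), HepG2 cells are fixed and multiplex-labeled; phospho-c-Jun intensity is captured by high-content fluorescence imaging and analyzed relative to DMSO.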

[9] = APR_HepG2_p53Act_72hr: Apredica 72-hour HepG2 Assay for p53 Activation (AID 2282923); conditions: high-content imaging, actives raise or lower the signal;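 note: average cellular p53 protein immunofluorescence intensity in HepG2 cells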
Summary of the method: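 After 72 h with compound (ten points, 0.39 to 200 uM, final DMSO 0.5% v/v), fixed HepG2 cells were labelled with sheep anti-p53 and Hoechst 33342 and imaged; gain or loss versus DMSO scored.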

[10] = APR_HepG2_MitoMass_72hr: Apredica 72-hour HepG2 Assay for Mitochondrial Mass (AID 2282924); conditions: high-content imaging, actives raise or lower the signal;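 note: MitoTracker Red CMXRos stain intensity per cell imaged as mitochondrial mass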
Summary of the method: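 Steps: treat HepG2 72 hr (0.39–200 uM, duplicate wells); load MitoTracker Red CMXRos, 250 nM, 30 min; fix with 3.7% formaldehyde, permeabilise with 0.5% Triton X-100; capture images, nuclei via Hoechst 33342; fit bidirectionally against DMSO.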

[11] = APR_HepG2_NuclearSize_72hr: Apredica 72-hour HepG2 Assay for Nuclear Size (AID 2282925); conditions: high-content imaging, actives raise or lower the signal
Summary of the method: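 Compounds (0.39–200 uM, final DMSO 0.5%) were applied to HepG2 for 72 hr. Cells were then formaldehyde-fixed, permeabilized and labelled with Hoechst 33342. Nuclear diameter was quantified from six images per well.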

[12] = ATG_CRE_CIS: Attagene CIS-FACTORIAL HepG2 Assay for human cAMP Responsive Element (CRE) binding protein 3 (AID 2282926); conditions: HepG2 CRE cis-reporter, Attagene multiplexed mRNA; actives raise or lower the signal
Summary of the method: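 Readout: fluorescently labelled reporter transcripts resolved by capillary electrophoresis after RT-PCR, taken 24 h post-dosing in transfected HepG2. Endogenous transcription factor activity drives each cis-element reporter; gain or loss of signal fitted relative to DMSO control.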

[13] = target: CCAAT/enhancer-binding protein beta (Homo sapiens) (UniProt P17676); experiment: ATG_C_EBP_CIS: Attagene CIS-FACTORIAL HepG2 Assay for human CCAAT/Enhancer Binding Protein (C/EBP) beta (AID 2282927); conditions: HepG2 Attagene cis-factorial transcription factor reporter; actives raise or lower the signal
Summary of the method: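 Chemical-treated HepG2 cells (24 h) bearing cis-regulated reporter constructs were processed for total RNA, then reverse transcription, PCR amplification, fluorescent primer extension and fragment analysis; gain- and loss-of-signal were fitted against DMSO.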

[14] = ATG_CMV_CIS: Attagene CIS-FACTORIAL HepG2 Assay for human CMV (Internal Marker) (AID 2282928); conditions: HepG2 CMV promoter reporter, transcription factor profiling; actives raise or lower the signal;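 note: endpoint acts as a background internal control marker rather than a target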
Summary of the method: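 Bidirectional fits against DMSO are applied to reporter mRNA, read by RT-PCR with capillary electrophoresis, from HepG2 cells exposed 24 h. The endpoint serves as an internal CMV background marker within the cis-factorial reporter panel.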

[15] = ATG_DR4_LXR_CIS: Attagene CIS-FACTORIAL HepG2 Assay for human Liver X Receptor (LXR), DR4 submotif (AID 2282929); conditions: HepG2 Attagene DR4 cis-reporter, mRNA transcription; actives raise or lower the signal
Summary of the method: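 After transient transfection with multiplexed cis-promoter reporter units, HepG2 cells received test chemicals for 24 h. Reporter mRNA induction, detected by fluorescence after RT-PCR and capillary electrophoresis, was scored relative to DMSO.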

[16] = target: Aryl hydrocarbon receptor (Homo sapiens) (UniProt P35869); experiment: ATG_Ahr_CIS: Attagene CIS-FACTORIAL HepG2 Assay for human Aryl Hydrocarbon Receptor (Ahr) (AID 2282930); conditions: HepG2 AhR cis-factorial reporter transcription; actives raise or lower the signal
Summary of the method: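 Following 24 h of chemical dosing, transfected HepG2 liver cells with cis-driven reporter units were lysed for RNA; reporter mRNA was quantified via RT-PCR and capillary electrophoresis, and responses fitted bidirectionally from DMSO.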

[17] = ATG_AP_1_CIS: Attagene CIS-FACTORIAL HepG2 Assay for human Activator Protein 1 (AP-1) (AID 2282931); conditions: HepG2 Attagene cis-factorial AP-1 reporter mRNA; actives raise or lower the signal
Summary of the method: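 After 24 h incubation with test chemical, RNA from transfected HepG2 cells was reverse-transcribed, amplified, fluorescently labelled and digested before capillary electrophoresis. Reporters were driven by cis-regulatory promoters; activity fitted bidirectionally versus DMSO.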

[18] = ATG_AP_2_CIS: Attagene CIS-FACTORIAL HepG2 Assay for human Activator Protein 2 (AP-2) (AID 2282932); conditions: HepG2 AP-2 cis-reporter, Attagene transcription factor profiling; actives raise or lower the signal
Summary of the method: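 Cells (HepG2) transfected with promoter-driven reporter constructs, treated 24 h. Total RNA reverse-transcribed, reporter cDNA PCR-amplified, FAM-labelled by primer extension, digested, resolved by capillary electrophoresis. Activity fitted both directions versus DMSO.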

[19] = ATG_BRE_CIS: Attagene CIS-FACTORIAL HepG2 Assay for human Bone Morphogenetic Protein (BMP) Response Element (BRE) (AID 2282933); conditions: HepG2 BMP response element reporter, Attagene transcription factor profiling; actives raise or lower the signal
Summary of the method: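 Gain- or loss-of-signal was derived by bidirectional fitting against DMSO controls. The signal came from reporter mRNA, measured by RT-PCR and capillary electrophoresis, in HepG2 cells transiently carrying multiple reporter units and dosed for 24 h.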

[20] = target: Retinoic acid receptor alpha (Homo sapiens) (UniProt P10276); experiment: ATG_DR5_RAR_CIS: Attagene CIS-FACTORIAL HepG2 Assay for human Retinoic Acid Receptor Alpha (RARE), DR5 submotif (AID 2282934); conditions: HepG2 Attagene cis-factorial RARE DR5 reporter, mRNA; actives raise or lower the signal;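 for AC50: reporter responds to endogenous RAR alpha beta and gamma in HepG2 not RARA alone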
Summary of the method: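 Transfected HepG2 reporter cells are exposed to chemicals for 24 h. Then RNA is extracted and the DR5 element reporter transcript is measured by RT-PCR and capillary electrophoresis, with bidirectional curve fitting relative to DMSO.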

Measured: AC50

Sequence of Retinoic acid receptor alpha (Homo sapiens) (P10276 whole entry, looked up): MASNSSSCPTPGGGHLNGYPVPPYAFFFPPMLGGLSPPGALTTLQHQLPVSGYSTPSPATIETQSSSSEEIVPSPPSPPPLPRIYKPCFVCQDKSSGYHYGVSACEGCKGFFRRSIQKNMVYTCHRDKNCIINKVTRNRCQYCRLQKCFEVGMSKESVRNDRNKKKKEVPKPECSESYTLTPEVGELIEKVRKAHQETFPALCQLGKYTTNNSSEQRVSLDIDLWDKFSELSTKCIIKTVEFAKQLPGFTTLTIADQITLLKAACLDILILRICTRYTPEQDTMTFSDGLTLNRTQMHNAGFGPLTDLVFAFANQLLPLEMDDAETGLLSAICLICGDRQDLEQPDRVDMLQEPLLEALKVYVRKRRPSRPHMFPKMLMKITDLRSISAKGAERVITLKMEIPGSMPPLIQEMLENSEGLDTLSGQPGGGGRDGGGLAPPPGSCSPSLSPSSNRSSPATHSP
Sequence of Aryl hydrocarbon receptor (Homo sapiens) (P35869 whole entry, looked up): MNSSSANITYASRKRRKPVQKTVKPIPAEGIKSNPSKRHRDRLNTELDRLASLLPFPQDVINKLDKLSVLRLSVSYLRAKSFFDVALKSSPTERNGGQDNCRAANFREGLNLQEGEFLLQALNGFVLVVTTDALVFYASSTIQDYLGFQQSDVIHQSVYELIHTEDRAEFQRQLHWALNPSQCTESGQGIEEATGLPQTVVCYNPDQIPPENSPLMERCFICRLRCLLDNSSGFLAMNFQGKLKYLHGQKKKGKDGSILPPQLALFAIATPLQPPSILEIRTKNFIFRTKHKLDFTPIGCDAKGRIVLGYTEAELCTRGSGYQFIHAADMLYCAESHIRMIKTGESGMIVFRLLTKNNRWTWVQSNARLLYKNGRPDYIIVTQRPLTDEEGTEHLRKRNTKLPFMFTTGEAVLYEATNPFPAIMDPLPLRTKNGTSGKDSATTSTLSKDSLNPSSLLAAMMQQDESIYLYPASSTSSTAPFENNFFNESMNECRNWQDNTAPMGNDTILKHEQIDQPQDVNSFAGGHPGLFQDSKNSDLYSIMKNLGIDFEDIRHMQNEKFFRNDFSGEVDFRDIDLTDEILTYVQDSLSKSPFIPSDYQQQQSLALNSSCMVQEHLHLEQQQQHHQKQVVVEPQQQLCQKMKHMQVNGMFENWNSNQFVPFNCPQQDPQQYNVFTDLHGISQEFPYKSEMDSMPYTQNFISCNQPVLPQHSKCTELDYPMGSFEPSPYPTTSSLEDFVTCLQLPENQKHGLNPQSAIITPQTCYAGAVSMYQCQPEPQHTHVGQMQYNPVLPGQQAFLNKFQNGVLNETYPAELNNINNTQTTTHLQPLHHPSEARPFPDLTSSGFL
Sequence of CCAAT/enhancer-binding protein beta (Homo sapiens) (P17676 whole entry, looked up, the tested form may be a part): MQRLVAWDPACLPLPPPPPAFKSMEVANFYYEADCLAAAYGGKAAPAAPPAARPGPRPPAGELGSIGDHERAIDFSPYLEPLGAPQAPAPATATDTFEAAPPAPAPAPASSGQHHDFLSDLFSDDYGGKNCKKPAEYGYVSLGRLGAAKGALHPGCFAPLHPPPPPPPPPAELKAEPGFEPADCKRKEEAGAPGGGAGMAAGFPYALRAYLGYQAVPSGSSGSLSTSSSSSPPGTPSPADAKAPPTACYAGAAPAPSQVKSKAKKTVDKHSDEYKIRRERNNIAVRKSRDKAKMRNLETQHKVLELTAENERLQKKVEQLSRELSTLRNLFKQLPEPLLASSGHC

N#Cc1c(Cl)c(Cl)c(Cl)c(C#N)c1Cl
active: [1] 452 nM | [6] 322 nM | [20] 167 nM
inactive: all other assays above

C#CCN1C(=O)COc2cc(F)c(N3C(=O)C4=C(CCCC4)C3=O)cc21
active: [12] 22400 nM
not listed: [9]
inactive: all other assays above

CCC(C)(C)C(=O)OC1=C(c2ccc(Cl)cc2Cl)C(=O)OC12CCCCC2
active: [1] 133000 nM
inactive: all other assays above

O=C(O)CCCOc1ccc(Cl)cc1Cl
inactive: all assays above

O=C(O)COc1ccc(Cl)cc1Cl
not listed: [16] | [20]
inactive: all other assays above
